# Laboratory results: the supplement of paper PMC3334620
# Over roughly 33,000 sequences, “E-score (-0.5 to 0.5)” has its median near -0.032; the highest 2% begin near 0.36. The list comes from a sample in which the highest values are over-represented; it also holds similar and randomly drawn sequences.
# Molecular target: T1, Sko1 (UniProt Q02100)
# T1 sequence: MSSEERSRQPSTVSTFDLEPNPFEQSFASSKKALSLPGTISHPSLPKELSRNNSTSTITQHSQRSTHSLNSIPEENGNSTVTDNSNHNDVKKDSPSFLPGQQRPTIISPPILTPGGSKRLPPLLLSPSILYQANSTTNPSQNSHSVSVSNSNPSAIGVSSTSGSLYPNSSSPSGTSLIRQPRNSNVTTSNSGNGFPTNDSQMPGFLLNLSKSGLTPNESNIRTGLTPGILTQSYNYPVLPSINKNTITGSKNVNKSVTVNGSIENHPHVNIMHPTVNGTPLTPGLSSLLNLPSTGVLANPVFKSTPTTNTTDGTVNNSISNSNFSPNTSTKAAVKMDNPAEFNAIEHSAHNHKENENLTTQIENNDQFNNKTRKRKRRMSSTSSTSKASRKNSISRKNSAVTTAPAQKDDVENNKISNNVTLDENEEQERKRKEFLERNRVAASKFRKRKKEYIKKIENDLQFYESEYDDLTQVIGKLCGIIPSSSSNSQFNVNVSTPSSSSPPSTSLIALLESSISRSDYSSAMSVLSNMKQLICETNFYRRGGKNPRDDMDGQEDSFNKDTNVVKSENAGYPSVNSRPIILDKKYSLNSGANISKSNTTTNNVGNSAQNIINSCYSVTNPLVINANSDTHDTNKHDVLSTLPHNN
# Assay: PBM E-score (8-mer binding enrichment) (E-score (-0.5 to 0.5)); higher = stronger / more preferred TF binding
# Conditions: protein concentration: 200 nM; construct: GST-full length
# Description: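 Universal 'all 10-mer' protein binding microarrays (Agilent AMADID 015681) probed with GST-tagged S. cerevisiae TFs (full-length or DBD) made by in vitro transcription/translation (PURExpress), about 100-200 nM. Bound TF was detected with fluorescent anti-GST. Each ungapped 8-mer (which stands for itself and its reverse complement) is scored by the PBM enrichment score (E-score), a modified Wilcoxon-Mann-Whitney statistic from -0.5 to +0.5, computed with the Universal PBM Analysis Suite. Scale: above 0.35 generally sequence-specific binding.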
row,Sequence,PBM E-score
1,TGACAGAA,0.141
2,TAGGTTCA,-0.0685
3,GAGTAATA,0.183
4,CTTCGTCA,0.412
5,GTTGCGTA,0.422
6,AGCGTAGA,-0.0243
7,AAAACAGA,0.112
8,AAACGTCG,0.238
9,ATACGTAT,0.487
10,CAGAACTC,-0.0896
11,CAATACCG,-0.186
12,ACATCACA,0.313
13,TAACGTCA,0.48
14,CTGTCGTC,0.21
15,CCGACGTA,0.415
16,AGGTACAG,-0.145
17,ACATCATG,0.393
18,AAGTGTAG,0.0389
19,AACGTCAT,0.493
20,ACGTCGAG,0.254
21,GCGCGTTA,0.0431
22,GCAGTCAC,-0.0169
23,AAATGACG,0.481
24,CTTACATC,0.202
25,CTGACGAC,0.342

row,Sequence,PBM E-score
1,AAAATGAT,0.246
2,CCGTTTAA,-0.0451
3,CTGGCGCC,-0.181
4,CCGTGCGC,-0.067
5,CCGACGTC,0.309
6,GGCCCCTA,-0.188
7,CTCGTAAG,0.243
8,GACAATCA,0.00255
9,GGGGCGAC,-0.228
10,AGTACGTC,0.435
11,GGATTCAC,-0.215
12,CATACGCA,0.392
13,AGTGATGA,0.21
14,ATGGCGTG,0.336
15,ACGTTTAC,0.345
16,ACACGTCA,0.489
17,ACGGTTCA,-0.126
18,AAAACGTG,0.304
19,AACGTACC,0.223
20,CCGAGATC,-0.237
21,CATACGCC,0.182
22,ACGATTCG,0.059
23,GGCTGGCA,-0.303
24,CAAACCAA,-0.0239
25,GCAGCGGA,-0.11

row,Sequence,PBM E-score
1,AGTCCCTG,-0.259
2,ACGTCACC,0.489
3,ATCAAGTA,0.0281
4,GTAGCGGA,-0.0973
5,ACCGTAAT,0.201
6,AACTTACC,-0.0258
7,CGTTGCAC,0.11
8,TCGACGCA,0.0313
9,AAATGACC,0.0951
10,ATGTGCAC,-0.0142
11,GATGACCC,-0.0957
12,TAACGGCA,0.0289
13,TAGTTACA,0.0798
14,CTCGTATC,0.0593
15,CATCCCTC,-0.245
16,GGGCGCTA,-0.0254
17,CTACGCAG,0.274
18,AGTATACA,0.0979
19,AGGACGTA,0.374
20,CCGTAAGA,-0.0187
21,GACGCACA,0.36
22,GTCTGATA,-0.114
23,CCGTGGTC,-0.235
24,TACGCGCA,0.209
25,AGTCGGAA,-0.0901

row,Sequence,PBM E-score
1,AATCACGC,0.205
2,ATCATACG,0.365
3,GAGACGGA,-0.0605
4,TACGTAAA,0.484
5,CTGGGCTA,-0.317
6,CCGTAGAG,-0.258
7,GACGTCGC,0.334
8,CCTCGTCC,-0.209
9,ATGACCCG,-0.254
10,AACGTTAC,0.321
11,ACGTGACG,0.462
12,ATGACGAG,0.462
13,AAGCATAG,-0.128
14,CGTAGTAC,0.372
15,TGCGCGAA,0.169
16,GGCCATCA,-0.165
17,CCGACGAA,0.144
18,ACGTTACC,0.297
19,ATGCGTCG,0.0928
20,CCGATTAC,0.0359
21,ATTCGCTG,0.0204
22,CTGCGTCA,0.435
23,AAGGGAAG,0.0269
24,CGTCAACA,0.323
25,GGCGCACC,-0.36

row,Sequence,PBM E-score
1,CCATCATA,0.0672
2,GCTCGTGA,-0.116
3,CCTACGTC,0.427
4,CCGTTATA,0.0635
5,CGTAGCAC,0.295
6,AGGTCACG,0.0716
7,CAATATTA,0.264
8,CCTCATCC,-0.292
9,TATGAGCA,0.00789
10,ACCACAGC,-0.195
11,AGGTTAAA,-0.104
12,ATGTCATC,0.389
13,CGAGTCGC,-0.243
14,ACATCATA,0.425
15,ATTCCATG,-0.0675
16,ACGTGTTA,0.434
17,CCAAGCGC,-0.147
18,AAAGAACG,0.143
19,GCGTGTCA,0.216
20,ACAGTCTG,-0.171
21,ATTAGGTC,0.207
22,ACGTTTTA,0.364
23,AATGGCGG,-0.3
24,GCGTAAAC,0.281
25,TGCGTAAA,0.404

row,Sequence,PBM E-score
1,TATCATCA,0.272
2,CTTCGTCC,-0.226
3,AGACGTAC,0.395
4,GTAATGGA,0.402
5,AACCGCTT,-0.113
6,GACGTCTA,0.358
7,CTAATATA,0.302
8,CAACCCAC,0.011
9,CCTACTTA,-0.00728
10,AACTTTAG,0.247
11,TCCGTAGA,-0.15
12,CTGACATA,0.266
13,CGTTTACA,0.138
14,CAACAACC,-0.0035
15,ACGTGTCC,0.318
16,GGTAATAC,0.178
17,ATCTGTAG,-0.0704
18,AAACGTAT,0.429
19,CACGTAGA,0.39
20,ACGTCGGC,0.348
21,CATGACTC,-0.0516
22,AGGTACTG,-0.125
23,CGTACGCC,0.218
24,ATTACCTG,0.067
25,GTCGAACA,-0.00814

row,Sequence,PBM E-score
1,ATTCTATG,0.0207
2,AATGACCG,0.0453
3,TGTTGCAA,0.131
4,CTCTGATA,0.0155
5,GAGACCGC,-0.32
6,GCGTGATA,0.145
7,CCTCATTA,0.131
8,TCCGTACA,0.0313
9,GCAGAACC,-0.16
10,CGTACGCA,0.332
11,ACGTACCA,0.444
12,ATAACGAC,0.241
13,AAACGTAC,0.37
14,CACATACG,0.276
15,AAAGGGGT,-0.26
16,ACGTGCAC,0.355
17,CAATGACA,0.229
18,GACCAACA,0.17
19,CGCTGACC,-0.15
20,CATGACCG,0.0181
21,AACCATAT,0.119
22,AGATGGTC,-0.139
